Results taken from the antibiotic and cytotoxicity screens of Wong et al. (2023).
Screen size: about 39,000 compounds; about 3,300 (8.5%) were called active. This is one part of a sample in which actives are shown more often than they occur.

The compounds below were run on HepG2 (assay: cytotoxicity call (relative viability < 0.9)). Conditions: 10 µM.

SMILES	cytotoxicity call
C[C@H](CO)N1C[C@H](C)[C@H](CN(C)CC2CCCCC2)Oc2ccc(NC(=O)Cc3cn(C)c4ccccc34)cc2CC1=O	inactive
C[C@H]1CCCCO[C@@H](CN(C)Cc2ccc(C(F)(F)F)cc2)[C@@H](C)CN([C@@H](C)CO)C(=O)c2cc(NS(=O)(=O)c3ccc(Cl)cc3)ccc2O1	inactive
CCc1nc2ccc(C(=O)Nc3cc(-c4ccccc4)ccc3OC)cn2c1N(C)CCCc1ccccc1	inactive
C[C@H](CO)N1C[C@H](C)[C@H](CN(C)S(=O)(=O)c2ccccc2)Oc2ncc(C#Cc3ccccc3)cc2C1=O	inactive
C[C@H](CO)N1C[C@H](C)[C@H](CN(C)Cc2ccc(C(F)(F)F)cc2)Oc2ccc(NC(=O)CCC(F)(F)F)cc2CC1=O	inactive
COc1ccc(S(=O)(=O)Nc2ccc3c(c2)CC(=O)N([C@@H](C)CO)C[C@@H](C)[C@@H](CN(C)CC2CC2)O3)cc1	inactive
Cl.N=C(N)NC(=N)NCCc1ccccc1	inactive
C[C@H](CO)N1C[C@H](C)[C@@H](CN(C)Cc2ccc(C(F)(F)F)cc2)OCCCC[C@H](C)Oc2ccc(NC(=O)Nc3cccc4ccccc34)cc2C1=O	active
Cc1noc(C)c1S(=O)(=O)Nc1ccc2c(c1)C(=O)N([C@H](C)CO)C[C@@H](C)[C@@H](CN(C)S(=O)(=O)c1ccc(Cl)cc1)O2	inactive
C[C@H]1CN([C@@H](C)CO)S(=O)(=O)c2ccc(C#Cc3ccncc3)cc2O[C@@H]1CN(C)C(=O)Nc1ccc2c(c1)OCO2	active
C[C@@H]1CN([C@@H](C)CO)C(=O)Cc2cc(NC(=O)NC3CCCCC3)ccc2O[C@@H]1CN(C)Cc1ccc(Cl)c(Cl)c1	active
O=C([O-])CCC(=O)OCC(NC(=O)C(Cl)Cl)C(O)c1ccc([N+](=O)[O-])cc1.[Na+] (configuration not stated)	active
C[C@@H]1CN([C@@H](C)CO)C(=O)c2cc(NC(=O)Nc3ccccc3)ccc2O[C@H]1CN(C)CC1CCCCC1	inactive
CCCN(C)C[C@H]1OCCCC[C@@H](C)Oc2ccc(NC(=O)Nc3ccc(C(F)(F)F)cc3)cc2C(=O)N([C@@H](C)CO)C[C@H]1C	active
CC(C)NC(=O)Nc1ccc2c(c1)CC(=O)N([C@@H](C)CO)C[C@H](C)[C@@H](CN(C)S(=O)(=O)c1ccc(F)cc1)O2	inactive
CC(C)N1C[C@@H](C)[C@H](CN(C)Cc2ccc(Oc3ccccc3)cc2)Oc2c(C(=O)Nc3ccncc3)cccc2C1=O	inactive
C[C@H](CO)N1C[C@H](C)[C@@H](CN(C)S(=O)(=O)c2ccc(F)cc2)Oc2ccc(NC(=O)Nc3ccc(C(F)(F)F)cc3)cc2C1=O	inactive
